Assay results from PubChem BioAssay (NCATS).
Results filed as inconclusive are left out. A call without a number means that no potency is given here. Active and inactive are the calls of the source. Calls come from the whole dose curve; as a rule, active = well fitted cell-killing curve with a large enough effect; inconclusive = small, poorly fitted or top-dose-only effect, or effect the other way; inactive = flat fitted curve, though single readings scatter.

Key:
Experiment in all cases: Primary qHTS to identify gynecologic anti-cancer compounds using libraries of approved drugs and bioactive compounds (AID 1345084); note: nearly all actives have a fitted effect of over 55% in size
Conditions in all cases: Gynecologic cancer cell panel viability, ATPlite luminescence, 48 h; series mostly up to 57.5 µM
SKOV3 = system: SKOV3
How it was run: (§1)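 In this quantitative HTS, cell killing is estimated from loss of ATP-dependent luciferase light. Cells see five compound concentrations over a 48 h exposure.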

Tov-21-G = system: Tov-21-G
How it was run: as §1

Tov112D = system: Tov112D
How it was run: as §1
Potency is the fitted concentration of half-maximal effect.

Compound	Potency (SKOV3)	Potency (Tov-21-G)	Potency (Tov112D)	activity change, negative = cytotoxicity (SKOV3)	activity change, negative = cytotoxicity (Tov-21-G)	activity change, negative = cytotoxicity (Tov112D)
CC(=O)O[C@@H]1CC2C(C)(C)C(=O)C=C[C@]2(C)C2CC[C@@]3(C)[C@H](c4ccoc4)OC(=O)[C@H]4O[C@]43[C@@]21C (stereo not given in full)	inactive	inactive	inactive	–	–	–
O=C(Nc1cnc(Cl)nc1)c1ccc(F)c(F)c1	inactive	inactive	inactive	–	–	–
CN1CCc2cc3c(cc2C(=O)Cc2cc4c(cc2C1)OCO4)OCO3	inactive	inactive	inactive	–	–	–
Cc1cc(-c2cc(OC(=O)c3ccccc3)ccc2Cl)cc2nnc(Nc3ccc(OCCN4CCCC4)cc3)nc12	inactive	inactive	inactive	–	–	–
C=C(C)C1CCC2(C(=O)O)CCC3(C)C(CCC4C5(C)C(C=O)C(O)C(C)(C)C5CCC43C)C12 (stereo not given)	inactive	inactive	inactive	–	–	–
COc1cccc(N2CCN(C3=Nc4c(F)cccc4[C@H](CC(=O)O)N3c3cc(C(F)(F)F)ccc3OC)CC2)c1	inactive	inactive	inactive	–	–	–
COc1ccccc1N1CCN(CC(C(=O)NC(C)(C)C)c2ccccc2)CC1 (stereo not given)	inactive	inactive	inactive	–	–	–
CC1CCCC(O)CCC/C=C/c2cc(OS(=O)(=O)O)cc(O)c2C(=O)O1 (stereo not given)	inactive	inactive	inactive	–	–	–
C/C=C/[C@@H]1C=C[C@@H]2C[C@H](C)CC[C@H]2[C@]1(C)/C(O)=C1/C(=O)[C@@H](CO)N(C)C1=O	inactive	inactive	inactive	–	–	–
O=C(NCC(=O)N1CCCC1)Nc1ccc2cnccc2c1	inactive	inactive	inactive	–	–	–
Cc1noc(-c2ccc(-c3ccc(CC(=O)O)cc3)cc2)c1NC(=O)O[C@H](C)c1ccccc1Cl	inactive	inactive	inactive	–	–	–
COc1cc(C(=O)NC(=S)Nc2cccc(NC(=O)c3ccccc3)c2)cc(OC)c1OC	inactive	inactive	inactive	–	–	–
CC1(C)C2CCC(CO[C@@H]3O[C@H](CO[C@@H]4OC[C@](O)(CO)[C@H]4O)[C@@H](O)[C@H](O)[C@H]3O)C1C2 (stereo not given in full)	inactive	inactive	inactive	–	–	–
CCOC(=O)c1csc(Nc2ccc(Cl)cc2)n1	inactive	inactive	inactive	–	–	–
COc1ccc(CNCc2cccc3ccccc23)cc1	inactive	inactive	inactive	–	–	–
O=C(N[C@H]1CCN(C(=O)c2cc(C(F)(F)F)cc(C(F)(F)F)c2)[C@H](Cc2ccc(Cl)cc2)C1)c1ccnc2ccccc12	inactive	inactive	inactive	–	–	–
O=C(C(Cc1cccc(C(F)(F)F)c1)NS(=O)(=O)c1cc(F)c2c(c1)CCNC2)N1CCCC1 (stereo not given)	inactive	inactive	inactive	–	–	–
C/C1=C/CCC2=CC(OC2=O)C(C)(C)/C=C/C1=O (stereo not given)	12.6 µM (active)	8.91 µM (active)	20 µM (active)	–	–	–
N#Cc1ccc2ncnc(NCCc3ccccc3)c2c1	inactive	inactive	inactive	–	–	–
COC(=O)C[C@H]1C(C)(C)[C@H](OC(=O)c2ccccc2)C2CC3=C4CC(=O)O[C@@H](c5ccoc5)[C@]4(C)CCC3[C@@]1(C)C2=O (stereo not given in full)	inactive	inactive	inactive	–	–	–
O=c1[nH]cnc2c([C@@H]3N[C@H](CO)[C@@H](O)[C@H]3O)c[nH]c12	inactive	inactive	inactive	–	–	–
CC(C)NCCCn1c(Sc2cc3c(cc2I)OCO3)nc2c(N)ncnc21	2 µM (active)	0.501 µM (active)	0.891 µM (active)	–	–	–

Compound	Potency (SKOV3)	Potency (Tov-21-G)	Potency (Tov112D)	activity change, negative = cytotoxicity (SKOV3)	activity change, negative = cytotoxicity (Tov-21-G)	activity change, negative = cytotoxicity (Tov112D)
O=S(=O)(Nc1ccccc1N1CCCCC1)c1ccc(Cl)s1	inactive	inactive	inactive	–	–	–
C=C1CC[C@@H](O)[C@]2(C)C[C@H]3OC(=O)C(=C)[C@H]3CC12 (stereo not given in full)	inactive	inactive	inactive	–	–	–
CCC(C)CNCC(=O)N1CCC2SC=CC2C1COc1cccc(C)c1 (stereo not given)	inactive	inactive	inactive	–	–	–
Cc1cn2c(n1)Cc1ccc(Cl)cc1C(c1ccc(N)cc1)=N2	inactive	inactive	inactive	–	–	–
O=C(NCCCc1ccccc1)c1cccc(-c2cc(O)c3ncccc3c2)c1	11.2 µM (active)	inactive	17.8 µM (active)	–	–	–
CC1=C(C(=O)OC2CCCCC2)C(c2ccc([N+](=O)[O-])cc2)C2=C(CC(C)(C)CC2=O)N1 (stereo not given)	inactive	inactive	inactive	–	–	–
C#CCOc1ccc2c(c1)c(-c1ccc(C(C)C)cc1)nc(=O)n2C(C)C	inactive	inactive	inactive	–	–	–
CC(C)=CCCC1(C)C2CCC1(C)C(O)C2 (stereo not given)	inactive	inactive	inactive	–	–	–
O=c1[nH]c2cccc(N3CCN(Cc4ccc(-c5ccccc5)cc4)CC3)c2o1	inactive	inactive	inactive	–	–	–
CN1CCN(C2=Nc3ccccc3Nc3ccc(Cl)cc32)CC1	inactive	inactive	inactive	–	–	–
CC1=CC2/C=C(\C)CCC(O)C/C=C/C(=O)OC23C(=O)NC(CC(C)C)C3C1C (stereo not given)	inactive	inactive	inactive	–	–	–
COc1ccc(C#Cc2ccc(C(=O)N3CCC[C@@H](O)C3)c(F)c2)cc1	8.91 µM (active)	7.08 µM (active)	8.91 µM (active)	–	–	–
Cc1ccc(C)c(NC(=O)[C@@H]2CCCN2S(=O)(=O)c2cccc3cccnc23)c1	inactive	inactive	inactive	–	–	–
C=C1CCN([C@H](C)[C@](O)(Cn2cncn2)c2ccc(F)cc2F)CC1	inactive	inactive	inactive	–	–	–
C=C1/C(=C/C=C2\CCC[C@]3(C)[C@@H]([C@H](C)/C=C/[C@@H](C)C(C)C)CC[C@@H]23)C[C@@H](O)C[C@@H]1O	inactive	inactive	inactive	–	–	–
CC(C)c1cccc(C(C)C)c1NC(=O)Nc1ccc(Sc2ccc([N+](=O)[O-])cc2)cc1	inactive	inactive	inactive	–	–	–
COc1cc(CCc2ccc(OCC=C(C)C)cc2)cc(OC)c1OC	inactive	inactive	inactive	–	–	–
O=C(/C=C/c1ccccc1O)O[C@@H]1O[C@H](CO)[C@@H](O)[C@H](O)[C@H]1O	inactive	inactive	inactive	–	–	–
CCOc1ccc(-n2c(C(C)N(Cc3cccnc3)C(=O)Cc3ccc(F)c(C(F)(F)F)c3)nc3ncccc3c2=O)cc1 (stereo not given)	inactive	inactive	inactive	–	–	–
O=C(Nc1ccc(-c2ccc(Cl)c(Cl)c2)cc1)C1=C(O)c2ccccc2S(=O)(=O)N1	inactive	inactive	inactive	–	–	–
CC(=O)O[C@@H]1CC2C(/C=C(\C)C(=O)[C@@]3(O)C[C@@H](C)[C@H](OC(=O)c4ccccc4)C3/C=C/1C)C2(C)C (stereo not given in full)	inactive	inactive	inactive	–	–	–
C=C1CC2OC(=O)C(=C)C2C(O)/C=C(\C)CCC1O (stereo not given)	inactive	inactive	inactive	–	–	–

Compound	Potency (SKOV3)	Potency (Tov-21-G)	Potency (Tov112D)	activity change, negative = cytotoxicity (SKOV3)	activity change, negative = cytotoxicity (Tov-21-G)	activity change, negative = cytotoxicity (Tov112D)
CC(C)C[C@H](C(=O)O)c1cc(-c2ccc(C(F)(F)F)cc2)cc(-c2ccc(C(F)(F)F)cc2)c1	inactive	inactive	inactive	–	–	–
COC1C=C(C)C(O)(CO)C2(C)CCCC(C)(C)C12 (stereo not given)	inactive	inactive	inactive	–	–	–
CC(C)(C)OC(=O)c1ncn2c1C(C)(C)Nc1ccccc1-2	inactive	inactive	inactive	–	–	–
C=C1CCCC2(C)CCC(C(C)(C)OC3OC(C)C(O)C(O)C3OC(=O)/C(C)=C\C)CC12 (stereo not given)	inactive	inactive	inactive	–	–	–
O=C(Nc1ccc(Cl)cc1)Nc1cccc(-c2cccc(N3CCCC3)n2)c1	inactive	inactive	inactive	–	–	–
CN1CCN(c2ccc(-c3cccc(CN4CCOCC4)c3)cc2NC(=O)c2c[nH]c(=O)cc2C(F)(F)F)CC1	inactive	inactive	inactive	–	–	–
CC(C)CCNC(=O)c1ccc2c(c1)nc(Nc1n[nH]c3ccc(-c4ccccc4OC(F)(F)F)cc13)n2C1CCC(O)CC1 (stereo not given)	inactive	inactive	inactive	–	–	–
FC(F)(F)c1ccccc1-c1cc(C(F)(F)F)c2nc(C3=NOC4(CCCCC4)C3)[nH]c2c1	inactive	inactive	inactive	–	–	–
C[C@@H]1O[C@@H](O[C@H]2[C@@H](OC(=O)[C@]34CCC(C)(C)CC3C3=CCC5[C@@]6(C)C[C@H](O)[C@H](O[C@@H]7O[C@H](CO)[C@@H](O)[C@H](O)[C@H]7O[C@@H]7OC[C@@H](O)[C@H](O)[C@H]7O)[C@@](C)(C(=O)O)C6CC[C@@]5(C)[C@]3(C)CC4)OC[C@H](O)[C@@H]2O)[C@H](O)[C@H](O)[C@H]1O[C@@H]1OC[C@@H](O)[C@H](O)[C@H]1O (stereo not given in full)	–	–	–	-18.3% [at 6.55 µM] (inactive)	0.0725% [at 6.55 µM] (inactive)	-12.7% [at 6.55 µM] (inactive)
Cc1cccc(C#Cc2cc(F)cc(C#N)c2)n1	inactive	inactive	inactive	–	–	–
Cc1cc(NC(=O)NCCN2CCC(O)(Cc3ccccc3)CC2)c2ccccc2n1	inactive	inactive	inactive	–	–	–
Cn1c(SCC(=O)N2CCC[C@H]2C(=O)Nc2ccccc2-c2ccccc2)nc2ccccc21	inactive	inactive	inactive	–	–	–
CC(C)C[C@H](CO)Nc1nc(S[C@@H](C)c2ccccc2)nc2nc(N)sc12	inactive	inactive	inactive	–	–	–
CC1(CO)CC2C(O)C3=C(CC(C)(O)C2C1)C(=O)OC3 (stereo not given)	inactive	inactive	inactive	–	–	–
CC(=O)O[C@H]1C[C@H](OC(C)=O)[C@]2(C)[C@H](CC[C@@]34O[C@@H]3C3=C(C)C(=O)O[C@@H]3C[C@H]42)C1(C)C	inactive	inactive	inactive	–	–	–
COc1ccc(CCN(C)CCCOc2nsc(-c3ccccc3)n2)cc1OC	inactive	inactive	inactive	–	–	–
CCC(CC)(NC(=O)C(C)C)C(=O)N[C@@H](CCCN=C(N)N)C(=O)NC1(C(=O)NC(c2ccc(F)cc2)c2ccc(F)cc2)CCCC1	inactive	inactive	inactive	–	–	–
N#Cc1cccc(C(=O)Nc2cc(-c3ccccc3)nn2-c2ccccc2)c1	inactive	inactive	inactive	–	–	–
CCOC(=O)N1CCC(N2CCC[C@@H](NC(=O)c3ccccc3C)C2)CC1	inactive	inactive	inactive	–	–	–
CCC/C=C\C=C/CCc1cc(O)c([C@@H]2O[C@H](CO)[C@@H](O)[C@H](O)[C@H]2O)c(O)c1C(=O)OC	inactive	inactive	inactive	–	–	–
CC1=C(C(=O)Nc2cc(Cl)ccc2Cl)C(c2ccco2)C2=C(CCCC2=O)N1 (stereo not given)	inactive	inactive	inactive	–	–	–
